The list is not random: actives were taken first. Their share in the collection is about 0.86%.
NOD2 RIPK2 PPI: NOD2-RIPK2 binding disruptors in cells, primary screen, fluorescence, CHO cells, BLA complementation | Receptor-interacting serine/threonine-protein kinase 2 (Homo sapiens), O43353 | CCF4 ratio | inhibition, % at 4.98 µM | 360,000 tested, 0.38% active | AID 624267, 2012; in the data active = inhibition above about 21%;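 also: 0% = vehicle only and 100% = reference blocker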
TLR4-MyD88 BLA: inhibitors of TLR4-MyD88 association in cells, primary screen, cell-based, HeLa CL3-4, BLA complementation, FRET ratio; AID 861, 2007; 200,000 tested, 0.18% active; HeLa CL3-4 TLR4/MyD88 BLA complementation; Toll-like receptor 4 (Homo sapiens) + Myeloid differentiation primary response protein …; inhibition, % at 8.4 µM; in the data active = inhibition above about 25%;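 also: 0% = vehicle and 100% = reference inhibitor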
Target sequence (O00206 whole entry, looked up): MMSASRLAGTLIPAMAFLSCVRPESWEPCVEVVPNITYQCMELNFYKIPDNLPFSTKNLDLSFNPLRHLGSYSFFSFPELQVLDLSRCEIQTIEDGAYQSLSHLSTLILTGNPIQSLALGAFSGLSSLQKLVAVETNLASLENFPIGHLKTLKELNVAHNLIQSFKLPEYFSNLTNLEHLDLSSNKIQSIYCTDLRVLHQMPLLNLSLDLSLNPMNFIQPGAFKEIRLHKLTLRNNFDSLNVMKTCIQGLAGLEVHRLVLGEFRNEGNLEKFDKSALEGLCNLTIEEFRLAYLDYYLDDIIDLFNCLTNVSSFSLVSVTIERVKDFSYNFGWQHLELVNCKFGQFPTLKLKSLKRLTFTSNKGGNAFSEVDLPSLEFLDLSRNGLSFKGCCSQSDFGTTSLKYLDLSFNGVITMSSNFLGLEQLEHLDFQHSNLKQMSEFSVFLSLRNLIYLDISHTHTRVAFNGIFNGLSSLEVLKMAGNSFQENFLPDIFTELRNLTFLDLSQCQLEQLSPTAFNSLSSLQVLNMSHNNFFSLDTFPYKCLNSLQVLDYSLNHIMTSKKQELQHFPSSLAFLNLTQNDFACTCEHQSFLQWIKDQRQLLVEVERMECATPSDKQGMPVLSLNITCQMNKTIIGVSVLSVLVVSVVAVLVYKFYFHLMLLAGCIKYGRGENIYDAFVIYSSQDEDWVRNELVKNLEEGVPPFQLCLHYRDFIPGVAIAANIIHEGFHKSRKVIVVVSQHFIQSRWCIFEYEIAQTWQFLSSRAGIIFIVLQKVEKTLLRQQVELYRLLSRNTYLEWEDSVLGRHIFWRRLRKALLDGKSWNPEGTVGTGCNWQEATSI
Target sequence (Q99836 whole entry, looked up): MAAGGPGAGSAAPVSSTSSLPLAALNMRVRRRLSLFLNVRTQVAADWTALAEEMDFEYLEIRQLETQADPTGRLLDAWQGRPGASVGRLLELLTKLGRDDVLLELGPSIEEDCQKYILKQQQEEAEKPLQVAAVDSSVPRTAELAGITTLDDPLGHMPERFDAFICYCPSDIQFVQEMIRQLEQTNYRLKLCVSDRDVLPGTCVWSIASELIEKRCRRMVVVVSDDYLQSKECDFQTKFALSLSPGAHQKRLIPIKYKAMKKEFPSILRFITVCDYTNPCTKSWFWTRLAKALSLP
IDE inh: human IDE inhibitors in live cells, primary screen, fluorescence polarization, HEK cells, FAbetaB substrate | Insulin-degrading enzyme (Homo sapiens), P14735 | FAbetaB cleavage | inhibition, % at 5.59 µM | 320,000 tested, 0.41% active;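 active = percent inhibition above the average of all tested compounds plus 3 SD, set per screening campaign, cut at about 16% in these data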;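 also: IDE supplied by intact live HEK cells; FP after avidin binding of uncleaved biotin substrate so inhibition keeps polarization high; 0% = DMSO wells and 100% = 60 µM reference IDE inhibitor Ii1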
IDE cell activ: human IDE activators in live cells, primary screen, fluorescence polarization, HEK cells, FAbeta-B substrate. Insulin-degrading enzyme (Homo sapiens), P14735. FAbeta-B cleavage; 0% vehicle, 100% cell-free pure enzyme wells. activation, % at 5.96 µM. 340,000 tested, 0.073% active. AID 493087, 2011;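 active = activation above the mean of all tested compounds plus 3 SD, set per screening campaign, cut at about 17% in these data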
TLR9-MyD88 inh: inhibitors of TLR9-MyD88 association in cells, primary screen, cell-based, CHO, BLA complementation, fluorescence. inhibition, % at 4.98 µM. 340,000 tested, 0.21% active. Toll-like receptor 9 (Homo sapiens) + Myeloid differentiation primary response protein …. CCF4 FRET ratio;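 active = inhibition above the mean over all tested compounds plus 3 SD, cut at about 21% in these data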;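 also: 0% = DMSO only wells and 100% = clavulanate BLA inhibitor control wells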
NOD2-RIPK2 conf: NOD2-RIPK2 binding disruptors, retest, confirmation, fluorescence, CHO cells, BLA complementation, triplicate. shares compounds with NOD2 RIPK2 PPI. CCF4 FRET. inhibition, % at 4.98 µM. 1,200 tested, 70% active;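 active = mean inhibition across replicates above a set limit taken from the earlier primary screen, cut at about 21% in these data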;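 also: 0% = DMSO-only wells and the high end = clavulanate BLA-blocked wells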
BLA counter: NOD2-RIPK2 counterscreen BLA reporter activity; shares compounds with NOD2 RIPK2 PPI; CHO BLA reporter, CCF4 FRET ratio; inhibition, % at 4.98 µM; 1,200 tested, 57% active; AID 624371;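 active = mean inhibition above the low-control mean inhibition plus three low-control SD, cut at about 11% in these data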;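 also: 0% = DMSO only wells and 100% = clavulanate high control wells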
Active calls of the source: *; . = no result shown; + = active, no number.

SMILES	NOD2 RIPK2 PPI	TLR4-MyD88 BLA	IDE inh	IDE cell activ	TLR9-MyD88 inh	NOD2-RIPK2 conf	BLA counter
COc1ccccc1N(C)S(=O)(=O)c1ccc(C(=O)OCC(N)=O)cc1	50*	-3	3	-1	7	1	-4
Cn1c(=O)c([N+](=O)[O-])c(NCCCn2ccnc2)c2ccccc21	-2	.	0	6	-6	.	.
COc1cc(/C=C2/C(=N)N3C(=NC2=O)SN=C3S(C)(=O)=O)ccc1OS(=O)(=O)c1ccc(C)cc1	23*	.	8	0	9	-2	-9
Cc1cccc(NS(=O)(=O)c2cc([N+](=O)[O-])ccc2C)n1	42*	7	4	1	10	-2	-5
CCc1ccc(C(=O)Cn2ncc(Cl)c(Cl)c2=O)cc1	34*	12	2	6	19	40*	9
COc1ccc(COc2cc(-c3cccc(OC)c3)nc3ccc(NC(C)=O)cc23)cc1	4	-9	-3	6	-1	.	.
COc1ccc(CNC(=O)COc2cc(=O)n(C)c3ccccc23)cc1	25*	-2	-4	-3	-14	-2	-3
O=C(CSc1nc2ncc(Br)cc2[nH]1)c1ccc([N+](=O)[O-])cc1	22*	4	6	0	-6	13	-5
NC(CCc1ccccc1)c1csc(Nc2ccc(C(=O)NCCO)cc2)n1 (stereo not drawn)	-3	.	.	.	.	.	.
Nc1c(C(=O)Nc2ccccc2F)sc2nc(-c3ccco3)ccc12	6	14	12	-14	18	.	.
Cc1ccc(Cn2ncc(Cl)c(Cl)c2=O)cc1	8	6	4	-2	7	.	.
COc1ccc(C(=O)/C=C2/C(=O)Nc3ccccc32)c(OC)c1	31*	.	4	0	5	30*	-1
CC1=C(C(=O)N(C)C)CC(CC(=O)NC2CCCCC2)C(=O)N1Cc1ccccc1 (stereo not drawn)	-17	.	.	.	-11	.	.
N#CC(C#N)=C1C=CC=CN1/C(=C\c1ccco1)C(=O)c1ccc(Cl)cc1	94*	-9	11	-5	19	91*	17*
O=[N+]([O-])c1ccc(N2CCOCC2)cc1O	-2	.	9	-2	-2	.	.
Cc1ccc(NC(=O)CN2CCN(C(=O)c3ccco3)CC2)cc1	5	.	-3	0	6	.	.
O=C(O)Cn1c2ccccc2c2ccccc21	5	-15	-4	2	0	.	.
Cc1ccc(S(=O)(=O)Oc2ccc(/C=C3/C(=N)N4C(=NC3=O)SN=C4S(C)(=O)=O)cc2)cc1	-4	.	-2	1	-6	.	.
CCC(=O)OCOc1ccc(/C=C2/CCC(CN(C)C)C2=O)cc1 (stereo not drawn)	33*	.	.	-1	10	35*	6
CC1=C(C)/C(=N\OS(=O)(=O)c2ccc(C)cc2)C=CC1=O	58*	-4	1	-3	3	54*	4
Oc1cccc2ccc(/C=C/c3c(F)cccc3Cl)nc12	-8	1	0	1	-1	.	.
Nc1cc2c(cc1Cl)-c1ccc([N+](=O)[O-])cc1C2=NO	22*	.	.	-6	0	18	26*
COc1ccc(C(=O)/C=C2/C(=O)Nc3ccccc32)cc1	33*	.	.	-9	-1	10	-2
COc1cccc(NC(=O)CCNS(=O)(=O)c2ccc3c(c2)CC(C)N3C(=O)C2CC2)c1 (stereo not drawn)	-19	.	-3	5	-10	.	.
Cc1cc(C)n(CCNC(=O)c2cc(COc3ccc(F)cc3Cl)on2)n1	3	-7	2	1	1	.	.
SMILES	NOD2 RIPK2 PPI	TLR4-MyD88 BLA	IDE inh	IDE cell activ	TLR9-MyD88 inh	NOD2-RIPK2 conf	BLA counter
CCNC(=O)NC(=O)C(C)N1C(=O)NC(c2ccccc2)(c2ccccc2)C1=O (stereo not drawn)	+	.	-3	2	-5	0	-2
Cc1ccc(C(=O)Nc2ccccc2SCC2CSc3nc4ccccc4c(=O)n32)cc1 (stereo not drawn)	0	-9	-2	-14	-14	.	.
CCOc1cccc(N(C(=O)c2ccco2)C(C(=O)NC2CCCC2)c2cccnc2)c1 (stereo not drawn)	-5	.	5	-1	-3	.	.
Cc1ccc2[nH]cc(/C=C/c3cc[n+](C)cc3)c2c1	5	.	.	-15	4	.	.
Cc1c(Br)c([N+](=O)[O-])nn1CCCC(=O)Nc1sc2c(c1C#N)CCC2	-1	1	0	3	1	.	.
Oc1[nH]c2ccccc2c1N=Nc1ccccn1	-10	.	.	1	-4	.	.
Cn1c(=O)c2c(nc(Cc3ccccc3)n2C)n(C)c1=O	3	.	-8	4	8	.	.
O=C(Nc1ccc2ccccc2c1)c1cnccn1	-10	12	2	3	-11	.	.
COc1ccccc1NC(=O)c1ccc(NC(=O)COC(=O)c2cncc(Br)c2)cc1	-3	.	-3	-4	-1	.	.
Cc1cc(N2CCOCC2)ccc1/C=C\[N+](=O)[O-]	51*	14	-3	-8	7	55*	4
Nc1ccc(C(=O)NCC2(c3ccccc3)CCCC2)cc1	0	4	7	5	-4	.	.
COC(=O)c1cccc(Cn2c(Cl)c(/C=N/Nc3ccccc3C)sc2=O)c1	38*	-2	3	3	7	5	0
CCn1cc(C(=O)NCc2ccco2)c(=O)c2cc(S(=O)(=O)N3CCCC3)ccc21	13	-15	7	-2	9	.	.
O=Nc1c(O)[nH]c2ccc(Cl)c(Cl)c12	28*	.	.	-1	17	26*	15*
COc1ccc(Cn2nnc3ccccc32)cc1	-12	.	2	0	5	.	.
CCOc1ccc(S(=O)(=O)Nc2ccc(C(=O)NCC(c3ccco3)N(C)C)cc2)cc1 (stereo not drawn)	25*	.	5	-6	-2	5	0
N#C/C(=C\c1ccccc1OCC(=O)O)c1nc2ccccc2[nH]1	3	.	1	1	3	.	.
O=C(NCc1ccco1)C(=O)c1c[nH]c2ccccc12	32*	8	-1	-1	1	-2	-4
CCc1cc2c(=O)nc3n(c2s1)Cc1ccccc1/C3=C(/O)c1ccccc1Cl	31*	0	-8	-2	16	-1	-5
C=CCOc1ccccc1C(=O)/C=C1/C(=O)Nc2ccccc21	65*	.	3	0	17	55*	0

From PubChem BioAssay
